The values that follow come from ChEMBL document CHEMBL4296182, “CO-ADD screening of NIH NCI Diversity Set V”.

Structures are written as SMILES. For part of these data: Results with a measured potency or affinity are listed apart.

One test has as its system Staphylococcus aureus. The test can be described thus: Antibacterial activity against Staphylococcus aureus MRSA ATCC 43300 (CO-ADD:GP_020); MIC in CAMBH media using NBS plates, by Resazurin F(560/590). Particulars: Concentration 20 uM, ASSAY_TEST Inhibition of Bacterial Growth, detection method Resazurin, Fluorescence (ex560/em590), MEDIA CAMHB, plate type 384well, CORNING #3640, time 18 hr. The class given is functional. Background: Alamar Blue is a resazurin reagent that responds to reducing activity.

A further test deals with Acinetobacter baumannii. Nature of the test: Antibacterial activity against Acinetobacter baumannii ATCC 19606 (CO-ADD:GN_034); MIC in CAMBH media using NBS plates, by Resazurin F(560/590). In kind it is functional. To be noted: Concentration 20 uM, ASSAY_TEST Inhibition of Bacterial Growth, detection method Resazurin, Fluorescence (ex560/em590), MEDIA CAMHB, plate type 384well, CORNING #3640, time 18 hr.

Another test has as its system Escherichia coli. The test can be described thus: Antibacterial activity against Escherichia coli ATCC 25922 (CO-ADD:GN_001); MIC in CAMBH media using NBS plates, by Resazurin F(560/590). In kind it is functional. Particulars: Concentration 20 uM, ASSAY_TEST Inhibition of Bacterial Growth, detection method Resazurin, Fluorescence (ex560/em590), MEDIA CAMHB, plate type 384well, CORNING #3640, time 18 hr.

In another test the test system is Klebsiella pneumoniae. Particulars: Concentration 20 uM; ASSAY_TEST Inhibition of Bacterial Growth; detection method Absorption (OD600); MEDIA CAMHB; plate type 384well; NBS; CORNING #3640; time 18 hr.
A further test deals with Candida albicans. Particulars: 20 µM.
Another test has as its system Cryptococcus neoformans. Particulars: Concentration 20 uM; ASSAY_TEST Inhibition of Fungal Growth; detection method Resazurin; Absorption (OD600-OD570); plate type 384well; NBS; CORNING #3640.

For the compound `NC(=O)CCC(C(=O)O)N1C(=O)c2ccc(O)cc2C1=O` (centres undefined), the Inhibition – broadly, the drop in the measured response relative to a control, in per cent – in the test on Staphylococcus aureus is 8.42%; in the test on Acinetobacter baumannii, 13.26%; in the test on Escherichia coli, -2.7%; in the test on Klebsiella pneumoniae, 12.88%; in the test with Candida albicans, 4.99%; in the test with Cryptococcus neoformans it was -2.28%.
For `NCC(=O)c1cccc2ccc[n+]([O-])c12`, the Inhibition is 9.77% in the test with Staphylococcus aureus; 5.17% in the test with Acinetobacter baumannii; 0.84% with Escherichia coli; 20.91% in the test on Klebsiella pneumoniae; 0.31% in the test with Candida albicans; -8.51% in the test on Cryptococcus neoformans.
Take `O=C(COc1cc(Cl)c(Cl)cc1Cl)Nc1ccc([N+](=O)[O-])cc1Cl`: the Inhibition in the test on Staphylococcus aureus was 25.16%; in the test with Acinetobacter baumannii, -3.59%; in the test on Escherichia coli, 13.57%; in the test on Klebsiella pneumoniae, 15.89%; in the test on Candida albicans, 2.39%; in the test on Cryptococcus neoformans, 1.18%.
As to `COc1ccc(C(=S)N2CCN(c3ccccc3C)CC2)cc1`, the Inhibition in the test on Staphylococcus aureus was 6.05%; in the test on Acinetobacter baumannii, -20.13%; with Escherichia coli it was 15.7%; in the test on Klebsiella pneumoniae, 10.93%; in the test with Candida albicans it was 24.1%; in the test on Cryptococcus neoformans, -16.11%.
For `Cn1c(=O)c2nc(SCc3ccccn3)[nH]c2n(C)c1=S`, the Inhibition with Staphylococcus aureus was 8.4%; in the test with Acinetobacter baumannii, 9.84%; in the test with Escherichia coli, -0.48%; with Klebsiella pneumoniae it was 14.94%; with Candida albicans, 0.94%; in the test with Cryptococcus neoformans it was -2.39%.
As for `Cc1nc(NC(=N)N(C)C)nc(O)c1C`, the Inhibition was 4.99% with Staphylococcus aureus; -6.08% in the test with Acinetobacter baumannii; 5.79% with Escherichia coli; 6.63% with Klebsiella pneumoniae; 0.54% in the test with Candida albicans; -10.51% in the test on Cryptococcus neoformans.
For `Nc1ccc(/C=C/c2ccc3ncccc3c2)cc1`, the Inhibition with Staphylococcus aureus is -2.75%; in the test with Acinetobacter baumannii, -9.02%; in the test with Escherichia coli it was 3.29%; with Klebsiella pneumoniae, 1.77%; in the test with Candida albicans, 2.51%; in the test with Cryptococcus neoformans, -10.25%.
Consider `CC1=NCC(C)c2ccccc21` (centres undefined), for which the Inhibition with Staphylococcus aureus was 18.64%; in the test with Acinetobacter baumannii, -4.26%; in the test on Escherichia coli, 9.51%; in the test on Klebsiella pneumoniae, 8.39%; in the test on Candida albicans, -2.04%; in the test on Cryptococcus neoformans it was -2.64%.
Regarding `CSc1nsc(NN)n1`, the Inhibition in the test with Staphylococcus aureus is 4.83%; in the test on Acinetobacter baumannii, -22.35%; in the test on Escherichia coli, 5.94%; in the test on Klebsiella pneumoniae, 8.53%; in the test with Candida albicans it was 8.71%; with Cryptococcus neoformans it was -11.9%.
Consider `CCOC(=O)c1cc(-c2cccnc2)nc2c(Cl)cc(Cl)cc12`, for which the Inhibition in the test on Staphylococcus aureus was 15.12%; with Acinetobacter baumannii, -10.84%; with Escherichia coli, 5.86%; in the test with Klebsiella pneumoniae it was 9.75%; in the test with Candida albicans, 4.8%; in the test with Cryptococcus neoformans it was -6.65%.
Take `NC(=O)NC(=O)c1nccnc1C(=O)O`: the Inhibition was 4.42% with Staphylococcus aureus; -16.67% in the test on Acinetobacter baumannii; 10.6% in the test with Escherichia coli; 1.89% in the test on Klebsiella pneumoniae; 0.76% in the test on Candida albicans; -7.91% in the test on Cryptococcus neoformans.
As to `COC(=O)[C@H]1[C@H]2C[C@@H]3c4[nH]c5cc(OC)ccc5c4CCN3C[C@H]2C[C@@H](OC(=O)CC(C)=O)[C@@H]1OC`, the Inhibition in the test with Staphylococcus aureus is 16.88%; in the test on Acinetobacter baumannii it was -0.32%; in the test with Escherichia coli, 11.28%; with Klebsiella pneumoniae, 5.93%; in the test on Candida albicans, -0.86%; in the test on Cryptococcus neoformans, -1.53%.
Turning to `Cc1cc(O)c(C(C)C)cc1NC(=O)Nc1cccc2ccccc12`, the Inhibition in the test on Staphylococcus aureus is -3.74%; with Acinetobacter baumannii, -15.42%; in the test with Escherichia coli, 2.96%; in the test with Klebsiella pneumoniae it was 4.38%; in the test with Candida albicans, 8.57%; with Cryptococcus neoformans, -2.63%.
Turning to `CCC(C)c1c(N)n(S(=O)(=O)c2ccc(C)cc2)oc1=O` (centres undefined), the Inhibition in the test with Staphylococcus aureus is 12.19%; in the test with Acinetobacter baumannii, -9.07%; in the test with Escherichia coli, 9%; in the test with Klebsiella pneumoniae, 8.85%; with Candida albicans it was 1.8%; with Cryptococcus neoformans, -2.18%.
Consider `Cc1cc(=O)n2nc(-c3ccc(C(C)(C)C)cc3)cc2[nH]1`, for which the Inhibition was 15.3% in the test on Staphylococcus aureus; 0.45% in the test with Acinetobacter baumannii; 6.17% in the test with Escherichia coli; 14.85% in the test on Klebsiella pneumoniae; 4.49% in the test on Candida albicans; -5.87% in the test on Cryptococcus neoformans.
`CCOC(=O)c1cc(OCC)c2c(ccc3ccccc32)n1`: the Inhibition in the test on Staphylococcus aureus is -12.94%; in the test on Acinetobacter baumannii, 1.72%; in the test on Escherichia coli, -4.9%; in the test with Klebsiella pneumoniae it was 7.15%; with Candida albicans, 2.28%; with Cryptococcus neoformans, -11.11%.
Take `c1ccc(Nc2cccc3c(Nc4ccccc4)cccc23)cc1`: the Inhibition in the test on Staphylococcus aureus is -4.86%; in the test on Acinetobacter baumannii it was -14.93%; in the test with Escherichia coli, 9.5%; in the test on Klebsiella pneumoniae, 12.7%; with Candida albicans it was -0.47%; in the test on Cryptococcus neoformans, -1.96%.
As for `c1ccc(-c2ccc3c(c2)NCCN3)cc1`, the Inhibition was 0.03% in the test with Staphylococcus aureus; -10.39% in the test on Acinetobacter baumannii; 5.22% in the test on Escherichia coli; 8.37% in the test on Klebsiella pneumoniae; -1.02% with Candida albicans; 1.51% in the test on Cryptococcus neoformans.
Consider `Sc1ncnc2c1cnn2-c1ccccc1`, for which the Inhibition is -0.19% in the test with Staphylococcus aureus; -10.1% in the test with Acinetobacter baumannii; 15.12% in the test with Escherichia coli; 7.13% in the test on Klebsiella pneumoniae; 16.7% with Candida albicans; 30.67% with Cryptococcus neoformans.
Turning to `O=[N+]([O-])c1ccc(-c2ncc(-c3ccc(Br)cc3)o2)cc1`, the Inhibition was 5.59% with Staphylococcus aureus; 6.16% in the test with Acinetobacter baumannii; 2.7% with Escherichia coli; 5.71% with Klebsiella pneumoniae; 5.85% with Candida albicans; -3.69% in the test with Cryptococcus neoformans.
For the compound `[O-][n+]1ccc(CC(O)(C(F)(F)F)C(F)(F)F)cc1`, the Inhibition was -9.72% in the test on Staphylococcus aureus; -5.31% in the test with Acinetobacter baumannii; -11.83% with Escherichia coli; 9.87% in the test on Klebsiella pneumoniae; 4.37% with Candida albicans; -2.34% with Cryptococcus neoformans.
As for `O=NC1=C(c2cccc([N+](=O)[O-])c2)Nc2ccccc2S1`, the Inhibition was 0.76% with Staphylococcus aureus; 0.77% in the test with Acinetobacter baumannii; -6.48% in the test on Escherichia coli; 32.11% with Klebsiella pneumoniae; 13.1% in the test with Candida albicans; -8.32% in the test on Cryptococcus neoformans.
Regarding `C=CCNC(S)=Nc1c(N)n(C)c(=O)n(C)c1=O`, the Inhibition is 11.89% with Staphylococcus aureus; 5.83% in the test with Acinetobacter baumannii; -15.58% with Escherichia coli; 18.14% with Klebsiella pneumoniae; 8.36% with Candida albicans; 18.71% with Cryptococcus neoformans.
As for `O=C1Nc2ccccc2C1(c1ccc(O)cc1)c1ccc(O)cc1` [OXYPHENISATINE], the Inhibition is 24.64% in the test on Staphylococcus aureus; -10.84% in the test on Acinetobacter baumannii; 13.68% in the test with Escherichia coli; 5.85% in the test on Klebsiella pneumoniae; 2.96% in the test on Candida albicans; -4.24% in the test on Cryptococcus neoformans.
